Data: the supplement of paper PMC6555819

Each sequence was assayed on PPARg:RXRa 90nM:30nM, anti-RXR (NR concentration 90 nM, RXRa partner concentration 30 nM) (assay: PBM binding z-score (relative to random genomic background probes); higher = stronger binding; sequences stand for … in GC…GCGATTGACAGCGTAGAATGAAGG).
In short: (§1)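 Ligand-free nuclear receptor dimers were applied to custom Agilent 4×180K protein-binding microarrays whose double-stranded probes carried direct-repeat seeds, single-nucleotide variants, half-site ablations and random human genomic background sequences in 34-nt variable regions. Incubation lasted 1 h. Binding z-scores were computed against the random background probes from regression-normalized fluorescence.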

Sequence | PBM binding z-score
CGATCTAGGTCACCAGGACAGTGAAGAGGTTGGA | 6.26
CGAACTAGATCACCAGGACAGTGAAGAGGTTGGA | -0.286
CGAACTAGGTCACCTGGACAGTGAAGAGGTTGGA | 5.86
ATATGTAGGTTAGGGTCTTTCAGAAAGTAGGGAA | 3.03
CGAACTAGGTCAAAGGACAGTGGAAGGCGACGTA | 9.05
CGAACTAGGTCACCAGGACAGTGCAGAGGTTGGA | 6.44
CGAACTAGGTCAAAGGACAGTGATAGGCGACGTA | 9.35
ATATGTAGGTTAGTGTCATTCAGAAAGTAGGGAA | 2.8
CGTACTAGGTCACCAGGACAGTGAAGAGGTTGGA | 5.83
ATATGTAGGTTAGGCTCATTCAGAAAGTAGGGAA | 1.84
ATATGCAGGTTAGGGTCATTCAGAAAGTAGGGAA | 3.4
CGAACTAGGTCACCAGGAGAGTGAAGAGGTTGGA | 6.24
CGAACTAGGTCAAATGACAGTGAAAGGCGACGTA | 7.38
CGAACTAGGTCAAAGGACAGTGACAGGCGACGTA | 9.48
ATAAGTAGGTTAGGGTCATTCAGAAAGTAGGGAA | 7
CGAACTAGGTCACCAGGACAGTAAAGAGGTTGGA | 6.51
ATATGTAGGTGAGGGTCATTCAGAAAGTAGGGAA | 6.5
CGAACTAGGTCAGCAGGACAGTGAAGAGGTTGGA | 4.13
CGAACTAGGTCAAAGGACAATGAAAGGCGACGTA | 9.41
CGATCTAGGTCAAAGGACAGTGAAAGGCGACGTA | 9.24

Sequence | PBM binding z-score
ATATGTAGGTTAGAGTCATTCAGAAAGTAGGGAA | 3.08
CGAACTAGGTCACCAGGACAGTGAAGAGGTTGGA | 6.65
ATATGTAGGCTAGGGTCATTCAGAAAGTAGGGAA | 4.24
CGAACTTGGTCACCAGGACAGTGAAGAGGTTGGA | -0.143
ATATGTAGGTTAGGGGCATTCAGAAAGTAGGGAA | 4.77
ATATGTAGGTTAGGGTCATTAAGAAAGTAGGGAA | 6.14
ATATGTAGGTTTGGGTCATTCAGAAAGTAGGGAA | 2.29
ATATGTAAGTTAGGGTCATTCAGAAAGTAGGGAA | 2.64
ATATGAAGGTTAGGGTCATTCAGAAAGTAGGGAA | 2.87
CGAACTAGGTCAATGGACAGTGAAAGGCGACGTA | 5.61
CGAACTAGGTAACCAGGACAGTGAAGAGGTTGGA | 0.958
ATATGGAGGTTAGGGTCATTCAGAAAGTAGGGAA | 3.76
CGAACTAGGTCACCAGGGCAGTGAAGAGGTTGGA | 6.42
CGAACTAGGTCACCAGGACATTGAAGAGGTTGGA | 6.35
CGAACTAGGTCAAAGGACAGCGAAAGGCGACGTA | 10.3
CGAACTAGGCCACCAGGACAGTGAAGAGGTTGGA | 1.23
CGAACTAGGGCACCAGGACAGTGAAGAGGTTGGA | 2.7
CCAACTAGGTCACCAGGACAGTGAAGAGGTTGGA | 6.09
CGAACTAGGTCAAAGTACAGTGAAAGGCGACGTA | 8.33

These sequences were tested on PPARg:RXRa DBDmut IVT, anti-RXR (DBD mutation: RXRa K156A/R161A, NR concentration 270 nM, RXRa partner concentration 90 nM) in the same assay as above.
In short: as §1

Sequence | PBM binding z-score
CGATCTAGGTCACCAGGACAGTGAAGAGGTTGGA | 8.32
CGAACTAGATCACCAGGACAGTGAAGAGGTTGGA | 3.19
CGAACTAGGTCACCTGGACAGTGAAGAGGTTGGA | 8.17
ATATGTAGGTTAGGGTCTTTCAGAAAGTAGGGAA | 6.29
CGAACTAGGTCAAAGGACAGTGGAAGGCGACGTA | 8.19
CGAACTAGGTCACCAGGACAGTGCAGAGGTTGGA | 8.28
CGAACTAGGTCAAAGGACAGTGATAGGCGACGTA | 8.07
ATATGTAGGTTAGTGTCATTCAGAAAGTAGGGAA | 6.62
CGTACTAGGTCACCAGGACAGTGAAGAGGTTGGA | 7.9
ATATGTAGGTTAGGCTCATTCAGAAAGTAGGGAA | 6.49
ATATGCAGGTTAGGGTCATTCAGAAAGTAGGGAA | 2.72
CGAACTAGGTCACCAGGAGAGTGAAGAGGTTGGA | 8.2
CGAACTAGGTCAAATGACAGTGAAAGGCGACGTA | 7.89
CGAACTAGGTCAAAGGACAGTGACAGGCGACGTA | 8.32
ATAAGTAGGTTAGGGTCATTCAGAAAGTAGGGAA | 6.82
CGAACTAGGTCACCAGGACAGTAAAGAGGTTGGA | 8.12
ATATGTAGGTGAGGGTCATTCAGAAAGTAGGGAA | 7.49
CGAACTAGGTCAGCAGGACAGTGAAGAGGTTGGA | 7.67
CGAACTAGGTCAAAGGACAATGAAAGGCGACGTA | 7.79
CGATCTAGGTCAAAGGACAGTGAAAGGCGACGTA | 7.67

Sequence | PBM binding z-score
ATATGTAGGTTAGAGTCATTCAGAAAGTAGGGAA | 6.33
CGAACTAGGTCACCAGGACAGTGAAGAGGTTGGA | 8.47
ATATGTAGGCTAGGGTCATTCAGAAAGTAGGGAA | 4.03
CGAACTTGGTCACCAGGACAGTGAAGAGGTTGGA | 1.74
ATATGTAGGTTAGGGGCATTCAGAAAGTAGGGAA | 6.62
ATATGTAGGTTAGGGTCATTAAGAAAGTAGGGAA | 6.33
ATATGTAGGTTTGGGTCATTCAGAAAGTAGGGAA | 2.79
ATATGTAAGTTAGGGTCATTCAGAAAGTAGGGAA | 1.38
ATATGAAGGTTAGGGTCATTCAGAAAGTAGGGAA | 1.38
CGAACTAGGTCAATGGACAGTGAAAGGCGACGTA | 7.65
CGAACTAGGTAACCAGGACAGTGAAGAGGTTGGA | 6.32
ATATGGAGGTTAGGGTCATTCAGAAAGTAGGGAA | 2.21
CGAACTAGGTCACCAGGGCAGTGAAGAGGTTGGA | 8.17
CGAACTAGGTCACCAGGACATTGAAGAGGTTGGA | 7.89
CGAACTAGGTCAAAGGACAGCGAAAGGCGACGTA | 8.31
CGAACTAGGCCACCAGGACAGTGAAGAGGTTGGA | 6.89
CGAACTAGGGCACCAGGACAGTGAAGAGGTTGGA | 7.2
CCAACTAGGTCACCAGGACAGTGAAGAGGTTGGA | 7.98
CGAACTAGGTCAAAGTACAGTGAAAGGCGACGTA | 7.91
